Test results published in the supplement of paper PMC12340641.
Structures can show the parent of a compound that is named as a salt.

Assays:
[1] = target: IKZF1 (dCK*-IKZF1 fusion in HEK293FT) (UniProt Q13422); test: inhibition of IKZF1 HTRF signal (DMSO = 0%, pomalidomide 10 uM = 100%); higher = lower IKZF1 protein level; conditions: compound concentration: 5 uM, overnight (~20 h)
Method in brief: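 Compound was tested at 5 μM in single wells on HEK293FT cells (2000/well, 384-well) stably carrying an IKZF1 fusion, overnight at 37 °C. Total IKZF1 was measured in lysates with a commercial HTRF antibody kit as the background-subtracted 665/620 nm time-resolved FRET ratio. The reported figure is percent inhibition of IKZF1 signal, scaled per plate between vehicle and a reference degrader. The vehicle anchor was 0% and the degrader anchor 100%.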

[2] = tested on: HEK293FT dCK*-only; test: relative growth in counter assay (no AraC = 100%, AraC + DMSO = 0%); higher = more growth rescue independent of IKZF1; conditions: compound concentration: 5 uM; AraC concentration: 0.3 uM; overnight pretreatment + 4 days AraC
Method in brief: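 For this counter assay, relative growth was normalised on each plate to two kinds of reference wells. HEK293FT cells expressing only an engineered kinase construct (300/well, 384-well) were treated with 5 μM compound 2 h after seeding, then after overnight at 37 °C with a nucleoside suicide substrate at 0.3 μM plus medium for 4 days. On day 5, Hoechst 33342-stained nuclei were counted by imaging, taking wells without suicide substrate as 100% and substrate plus vehicle as 0%.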

[3] = tested on: HEK293FT dCK*-IKZF1; test: relative growth recovery (pomalidomide 10 uM = 100%, DMSO = 0%); higher = more growth rescue (IKZF1 fusion degradation); conditions: compound concentration: 5 uM; AraC concentration: 0.3 uM; overnight pretreatment + 4 days AraC
Method in brief: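 HEK293FT cells stably expressing an engineered deoxycytidine kinase–IKZF1 fusion were seeded at 300 per well in 384-well plates and given 5 μM compound 2 h later. After overnight incubation at 37 °C, a nucleoside suicide substrate at 0.3 μM was added with medium for 4 days, and on day 5 Hoechst 33342-stained nuclei were counted by whole-well imaging. Growth recovery was normalised per plate between a reference degrader and vehicle, set to 100% and 0% respectively, and the values are means of duplicates run on different days.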

IKZF1 (dCK*-IKZF1 fusion in HEK293FT), sequence (Q13422 whole entry, looked up, the tested form may be a part): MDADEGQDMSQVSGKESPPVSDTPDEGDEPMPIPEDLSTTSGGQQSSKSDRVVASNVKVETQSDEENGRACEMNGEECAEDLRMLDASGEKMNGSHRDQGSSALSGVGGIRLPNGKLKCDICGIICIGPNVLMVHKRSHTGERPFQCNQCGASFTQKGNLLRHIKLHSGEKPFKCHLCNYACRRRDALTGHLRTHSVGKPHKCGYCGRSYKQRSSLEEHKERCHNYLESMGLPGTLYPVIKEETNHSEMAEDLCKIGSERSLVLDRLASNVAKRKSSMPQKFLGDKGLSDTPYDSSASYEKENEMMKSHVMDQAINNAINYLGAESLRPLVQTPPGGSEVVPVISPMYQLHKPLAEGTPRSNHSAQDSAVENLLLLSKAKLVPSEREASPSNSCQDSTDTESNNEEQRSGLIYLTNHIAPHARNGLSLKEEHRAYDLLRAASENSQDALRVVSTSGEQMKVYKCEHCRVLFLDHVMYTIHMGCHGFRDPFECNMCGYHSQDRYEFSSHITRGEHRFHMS

| SMILES | inhibition of IKZF1 HTRF signal [1] [%] | relative growth in counter assay [2] [%] | relative growth recovery [3] [%] |
| --- | --- | --- | --- |
| COc1ccccc1Oc1c(NS(=O)(=O)c2ccc(C)cn2)nc(-c2ccncc2)nc1OC [Avosentan] | -39.7 | -4.67 | -1.19 |
| Cc1nnsc1C(=O)Nc1ccc(-n2nc(C(F)(F)F)cc2C(F)(F)F)cc1 | -28.9 | 3.65 | 0.005 |
| CCN(CC)CCCC(C)Nc1nc(C)cc(Nc2ccc3nc(C)cc(N)c3c2)n1 (stereo unspecified) | -45.1 | -7.4 | 0.345 |
| Nc1ncc(Cc2ccc(Br)cc2)s1 | -28.6 | -1.27 | -1.02 |
| O=C(O)c1cc([N+](=O)[O-])ccc1NCCCc1ccccc1 | -22.5 | -2.81 | -1.86 |
| CN1CCN(CCCN2c3ccccc3Sc3ccc(C(F)(F)F)cc32)CC1 | 5.07 | 23.1 | 3.05 |
| Clc1ccc(C(Cn2ccnc2)OCc2csc3c(Cl)cccc23)c(Cl)c1 (stereo unspecified) [Sertaconazole] | -18.6 | 3.66 | 1.54 |
| CC[C@@]1(O)C(=O)OCc2c1cc1n(c2=O)Cc2cc3c(N)cccc3nc2-1 [9-aminocamptothecin] | 31.3 | -33.7 | -12.4 |
| CN(C)CC/C=C1\c2ccccc2CSc2ccccc21 [dosulepin] | -26.3 | -9.29 | -1.36 |
| CN1CCCC1CCOC(C)(c1ccccc1)c1ccc(Cl)cc1 (stereo unspecified) [Clemastine fumarate] | 11 | 6.63 | 5.08 |
| CCN(CC)CCCCC(NC(=O)c1ccc([N+](=O)[O-])cc1)c1ccccc1 (stereo unspecified) [nibentan] | -51.4 | 11.1 | 1.83 |
| CN(C)CCC=C1c2ccccc2CCc2ccccc21 | 8.98 | -1.73 | 0.57 |
| COc1cc([C@@H]2c3cc4c(cc3[C@@H](O[C@@H]3O[C@@H]5CO[C@@H](C)O[C@H]5[C@H](O)[C@H]3O)[C@H]3COC(=O)[C@H]23)OCO4)cc(OC)c1O [Etoposide] | -29.2 | -34.7 | -12.5 |
| OCCN=CCNc1ccc(NCCNCCO)c2c(O)c3c(O)ccc(O)c3c(O)c12 [Mitoxantrone HCl] | -45.5 | -34.8 | -13.6 |
| CC(=O)[C@@]1(O)C=C(O[C@H]2C[C@H](N)[C@H](O)[C@H](C)O2)c2c(c(O)c3c(O)c4ccccc4c(O)c3c2O)C1 [Idarubicin HCl] | 87.1 | -34.3 | -13 |
| C[C@@H]1CC(=O)NN=C1c1ccc(NN=C(C#N)C#N)cc1 | -27.1 | 11.2 | -2.62 |

| SMILES | inhibition of IKZF1 HTRF signal [1] [%] | relative growth in counter assay [2] [%] | relative growth recovery [3] [%] |
| --- | --- | --- | --- |
| O=C(CCCCCCC(=O)NO)NO | -47.9 | -7.76 | -0.655 |
| Cc1cc(NC(=O)C(c2ccccc2)N2CCCc3ccccc32)no1 (stereo unspecified) | -21.4 | -9.71 | 1.48 |
| COc1cc(NS(=O)(=O)c2ccc(N)cc2)nc(OC)n1 | -24.5 | -0.83 | -4.54 |
| O=C1Nc2ccc(I)cc2/C1=C/c1cc(Br)c(O)c(Br)c1 | -34.2 | 4.46 | -2.06 |
| CCOC(=O)Nc1ccc2c(c1)N(C(=O)CN(C)C)c1ccccc1CC2 [Tiracizine] | 1.99 | 0.34 | -0.145 |
| O=C1Nc2ccc(Cl)cc2[C@@](C#CC2CC2)(C(F)(F)F)O1 [Efavirenz] | 19.7 | 3.1 | 2.08 |
| O=c1oc(-c2ccc(C(F)(F)F)cc2)nn1Cc1cc(Cl)ccc1O | 11.5 | -6.2 | -5.1 |
| COc1ccc2c(C)nc(Nc3nc(C)c(C)c(O)n3)nc2c1 [madrasin] | -28.1 | 6.01 | 0.18 |
| O=C(NCc1ccc(OC(F)(F)F)cc1)C1c2ccccc2C(=O)N1C1CCOCC1 (stereo unspecified) | -25.8 | -2.6 | -1.02 |
| O=C(Nc1ccc(C(O)(C(F)(F)F)C(F)(F)F)cc1)c1ccc(C(F)(F)F)cc1 | -28.5 | 49.3 | 53.1 |
| NC(=O)c1nnn(Cc2cc(Cl)c(C(=O)c3ccc(Cl)cc3)c(Cl)c2)c1N [carboxyamidotriazole] | -49.1 | -4.77 | -2.6 |
| COCCN(C(=O)c1cc(OC)c(OC)c(OC)c1)c1nc(-c2ccccc2)cs1 [eact] | -41.3 | -0.03 | -1.76 |
| COC(=O)Nc1nc2cc(C(=O)c3ccc(F)cc3)ccc2[nH]1 | -13.6 | -8 | -4.8 |
| CN(C)CC(O)Cn1c2ccc(Br)cc2c2cc(Br)ccc21 (stereo unspecified) [wiskostatin] | -32.4 | -9.92 | -2.88 |
| CCC(C)c1ccc(NC(=O)Cn2cnc3c2c(=O)n(C)c(=O)n3C)cc1 (stereo unspecified) | -44.5 | -2.66 | 1.29 |
| CN(CC3)C[C@@H](O)[C@H]3[C@]1=C(OC(C4=CC=CC=C4Cl)=CC2=O)C2=C(O)C=C1O [alvocidib] | -30.5 | -35.2 | -12.5 |
